A selection: hits, their analogues and other compounds. The true share with any hit is near 5.4%.
Beta cell apopt – inhibitors of cytokine-induced beta cell apoptosis, primary screen, luminescence; INS-1E cytokine-induced death, ATP luminescence, 48 h; percent of positive-control rescue, neutral wells zero; protection from apoptosis, % (concentration not given with the values); 300,000 tested, 0.8% active; AID 435005, 2010;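 active means Every replicate reaches about 75%, or at least half do and their mean reaches it too, limit read from the data; inconclusive means At least half of replicates reach the limit but their mean does not; inactive means Under half of replicates reach the limit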;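 further: 0% = cytokine-treated negative control wells and 100% = positive control rescue; higher means more ATP so stronger rescue from cytokine killing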
SKKanGAS inh – S. pyogenes SKKanGAS growth inhibitors in kanamycin, primary screen, streptokinase expression inhibitor project, SKKanGAS strain, BacTiter-Glo luminescence. 6 h. 300,000 tested, 1.3% active. inhibition, % at 7.5 µM;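 active means mean replicate score, as percent of positive control median, at least 50; inconclusive means mean below 50 but one replicate at or above 50; inactive means mean and every replicate below 50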;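 further: strain carries kanamycin resistance gene driven by streptokinase promoter and grows in 40 µg/ml kanamycin; loss of luminescence reflects streptokinase promoter inhibition or plain growth inhibition; 0% = median of DMSO wells and 100% = positive control at its reference dose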
Calb FLC – C. albicans growth inhibition with fluconazole, primary screen, CaCi-2 strain, Alamar Blue fluorescence; C. albicans CaCi-2 (fluconazole-resistant clinical isolate) + fluconazole, 48 h; growth inhibition, % (concentration not given with the values); 300,000 tested, 0.57% active; AID 1979, 2009;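 active means growth inhibition above about 58% in most replicates, limit read from the data, passing the limit was not always enough; inconclusive means exactly half the replicates above a set limit; inactive means most replicates below a set limit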;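 further: all wells also contain fluconazole at 8 µg/ml as a sub-toxic cotreatment; 0% = median of DMSO wells and 100% = median of geldanamycin control wells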
MPTP block – mitochondrial permeability transition pore inhibitors, primary screen, biochemical, isolated mouse mitochondria, absorbance; Ca2+ swelling absorbance, 30 min; inhibition, % at 10 µM; 360,000 tested, 1.4% active;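 active means inhibition of 50% or more, scaled per plate between neutral and stimulator controls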;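 further: 0% = DMSO wells given calcium and 100% = 1 mM EGTA wells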
Mdm2 MdmX PPI – inhibitors of human Mdm2-MdmX association, primary screen, cell-based, luminescence, split luciferase, SaOS-2, uHTS; SaOS-2 split-luciferase Mdm2/MdmX complementation; 330,000 tested, 3% active; Protein Mdm4 (Homo sapiens) + E3 ubiquitin-protein ligase Mdm2 (Homo sapiens), …; inhibition, % at 8 µM;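 active means inhibition of at least 50% at 8 µM in the primary screen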
CSC inhib – cancer stem cell viability inhibitors, primary screen, luminescence; cancer stem cell-like cells viability; inhibition, % at 7.5 µM; 300,000 tested, 1.1% active; AID 2717, 2010; in the data active means inhibition above about 75%; inconclusive means no clear call, values can overlap the other calls; tested in HMLE shEcad cells
Starred values were filed as active, the others as inactive.

What do the screens show for `CCCCCCCCCCOC(=O)C[N+](C)(C)C/C=C(/C)Cl`?
Beta cell apopt: 113*; SKKanGAS inh: 24; Calb FLC: -37; MPTP block: 2; Mdm2 MdmX PPI: 39; CSC inhib: 59

How did CCOC(=O)C1=C(C)OC(N)=C(C#N)C1c1cc(OC)c2c(c1)OCO2 (configuration not stated) do in these assays?
Beta cell apopt: -8; SKKanGAS inh: 2; Calb FLC: -5; MPTP block: -4; Mdm2 MdmX PPI: -1; CSC inhib: -3

How did CC(C)c1nc(SCC(=O)Nc2cccc(C(F)(F)F)c2)c2c(=O)n(C)c(=O)n(C)c2n1 do in these assays?
Beta cell apopt: 12; SKKanGAS inh: 1; Calb FLC: 2; MPTP block: 4; Mdm2 MdmX PPI: 35; CSC inhib: 5

Results for CC(=O)C1=C(C)OC(N)=C(C#N)C1c1cc2cccc(C)c2nc1Cl (configuration not stated) ?
Beta cell apopt: -6; SKKanGAS inh: 0; Calb FLC: 49; MPTP block: 0; Mdm2 MdmX PPI: 21; CSC inhib: -6

Results for Cc1ccc(C23CC4CC(CC(C(N)=O)(C4)C2)C3)cc1 ?
Beta cell apopt: -2; SKKanGAS inh: 7; Calb FLC: -6; MPTP block: 0; Mdm2 MdmX PPI: -8; CSC inhib: -39

How did CC(=O)C1C(=O)C=C(c2cccs2)CC1c1ccccc1 (configuration not stated) do in these assays?
Beta cell apopt: 3; SKKanGAS inh: 9; Calb FLC: 1; MPTP block: 0; Mdm2 MdmX PPI: 12; CSC inhib: -16

What do the screens show for `CC(C)(C)Sc1ccc2nc3c(n2c1)CCCC3`?
Beta cell apopt: 101*; SKKanGAS inh: 8; Calb FLC: -4; MPTP block: 3; Mdm2 MdmX PPI: 7; CSC inhib: 25

What do the screens show for `C#CCOCCOCCOCCNc1nc(N2CCN(C(=O)[C@H]([C@@H](C)CC)n3cc([C@@H](N)CC(C)C)nn3)CC2)nc(N2CCN(C(=O)[C@H](Cc3ccc(O)cc3)n3cc([C@@H](N)C(C)CC)nn3)CC2)n1` (some centres not stated)?
Beta cell apopt: -1; SKKanGAS inh: -2; Calb FLC: 12; MPTP block: -3; Mdm2 MdmX PPI: 11

Results for O=C(O)c1ccc(-c2nc(-c3ccc(Cl)c(Cl)c3)cs2)cc1 ?
Beta cell apopt: 1; SKKanGAS inh: 57*; Calb FLC: 89*; MPTP block: 5; Mdm2 MdmX PPI: 42

What do the screens show for `COc1ccc(CCNC(=O)c2cc(-c3ccco3)nc3ccccc23)cc1`?
Beta cell apopt: -4; SKKanGAS inh: 13; Calb FLC: -8; Mdm2 MdmX PPI: 5; CSC inhib: 7

Results for CCc1nnc(NC(=O)c2ccc(N(C)S(=O)(=O)c3ccccc3)cc2)s1 ?
Beta cell apopt: -4; SKKanGAS inh: -5; Calb FLC: 39; MPTP block: 0; Mdm2 MdmX PPI: 9

How did CC1(C)CC(=O)C2=C(C1)OC(c1ccc(O)cc1)C(C#N)=C2N (configuration not stated) do in these assays?
Beta cell apopt: -2; SKKanGAS inh: -5; Calb FLC: 6; MPTP block: 0; Mdm2 MdmX PPI: -47; CSC inhib: -2

How did Cc1ccccc1-c1noc(-c2ccc(O)cc2)n1 do in these assays?
Beta cell apopt: 25; SKKanGAS inh: 12; Calb FLC: -25; MPTP block: 33; Mdm2 MdmX PPI: -132; CSC inhib: 96*

What do the screens show for `O=C(NCc1cccnc1)c1ccc(Cn2c(=S)[nH]c3ccc(Br)cc3c2=O)cc1`?
Beta cell apopt: 98*; SKKanGAS inh: 17; Calb FLC: -4; MPTP block: -2; Mdm2 MdmX PPI: 17; CSC inhib: 4

How did COc1ccc(CCC(C)NCC2CCCCC2)cc1 (configuration not stated) do in these assays?
Beta cell apopt: -7; SKKanGAS inh: 4; Calb FLC: -27; MPTP block: 1; Mdm2 MdmX PPI: -34; CSC inhib: 93*

What do the screens show for `O=C(COCC(=O)Nc1cccc(C(F)(F)F)c1)Nc1cccc(C(F)(F)F)c1`?
Beta cell apopt: -10; SKKanGAS inh: -4; Calb FLC: -9; MPTP block: 14; Mdm2 MdmX PPI: -4; CSC inhib: 77*

Results for Cc1ccc(C)c(/C=N/NC(=S)NCCc2ccccc2)c1 ?
Beta cell apopt: -7; SKKanGAS inh: 54*; Calb FLC: -18; MPTP block: 4; Mdm2 MdmX PPI: -7; CSC inhib: 3

How did CCOC(=O)c1sc2nccc(N(C)C)c2c1N=CNOCc1c(F)cccc1Cl do in these assays?
SKKanGAS inh: 52*; Calb FLC: -1; MPTP block: 0; Mdm2 MdmX PPI: 31; CSC inhib: 35

How did S=C1Nc2ccccc2Sc2ccc(Cl)cc21 do in these assays?
Beta cell apopt: -6; SKKanGAS inh: 69*; Calb FLC: -11; MPTP block: 1; Mdm2 MdmX PPI: 35; CSC inhib: -14

How did C/C(=N\NC(=O)c1ccc([N+](=O)[O-])cc1)c1c(O)cc(C)oc1=O do in these assays?
Beta cell apopt: -1; SKKanGAS inh: 3; Calb FLC: -23; MPTP block: 0; Mdm2 MdmX PPI: -23; CSC inhib: -27

Results for CCCN1CCN(c2ncnc3scc(C4COc5ccccc5O4)c23)CC1 (configuration not stated) ?
Beta cell apopt: 7; SKKanGAS inh: 1; Calb FLC: -30; MPTP block: 5; Mdm2 MdmX PPI: 23; CSC inhib: -1

How did CCOc1ccc(C(=O)Nc2nnc(C3=COCCO3)o2)cc1 do in these assays?
Beta cell apopt: 2; SKKanGAS inh: 72*; Calb FLC: -3; MPTP block: 1; Mdm2 MdmX PPI: 8; CSC inhib: 15

What do the screens show for `O=C(c1cccs1)N1N=C(c2ccccc2)CC1c1ccccc1` (configuration not stated)?
Beta cell apopt: 19; SKKanGAS inh: 57*; Calb FLC: -12; MPTP block: 1; Mdm2 MdmX PPI: 12; CSC inhib: 25

Results for CCc1ccc2[nH]c(=O)c(C3C(C#N)=C(N)Oc4c3ccc3cccnc43)cc2c1 (configuration not stated) ?
Beta cell apopt: 94*; SKKanGAS inh: 58*; Calb FLC: 110*; MPTP block: 6; Mdm2 MdmX PPI: 34; CSC inhib: 97*

Results for Cc1nn(Cc2ccccc2)c(C)c1/C=N/NC(=O)c1ccccc1O ?
Beta cell apopt: 0; SKKanGAS inh: 12; Calb FLC: -12; MPTP block: 1; Mdm2 MdmX PPI: 23; CSC inhib: -11

Results for O=Nc1c(O)n(Cc2ccc(Cl)c(Cl)c2)c2ccccc12 ?
Beta cell apopt: 11; SKKanGAS inh: 24; Calb FLC: 79*; MPTP block: 21; Mdm2 MdmX PPI: 49; CSC inhib: 84*

What do the screens show for `CCC(C(=O)Nc1cc(OC)c(NC(=O)c2ccccc2)cc1OC)c1ccccc1` (configuration not stated)?
Beta cell apopt: 9; SKKanGAS inh: 2; Calb FLC: 36; MPTP block: 1; Mdm2 MdmX PPI: -3; CSC inhib: 79*

Results for CCOc1ccc(Nc2nc(N3CCCCC3)nc(N3CCCCC3)n2)cc1 ?
Beta cell apopt: 0; SKKanGAS inh: 62*; Calb FLC: -15; MPTP block: 3; Mdm2 MdmX PPI: 9; CSC inhib: -13

What do the screens show for `O=C(O)c1ccc(NC(=O)c2cccc(S(=O)(=O)Nc3ccc(C(=O)O)cc3)c2)cc1`?
Beta cell apopt: 1; SKKanGAS inh: -8; Calb FLC: -8; MPTP block: 1; Mdm2 MdmX PPI: 15; CSC inhib: -8
